This passage reports normalized growth results from the supplement of paper PMC6331611.

± gives the standard deviation of the averaged measurements. The full ranking holds about 1,600 compounds; the median of “normalized growth (OD600, IQM-normalized) in LPM” is about 1, and the lowest 2% start at about 0.014. This is one part of a sample in which the lowest values are shown more often than they occur.

The test system of the experiment is Salmonella enterica serovar Typhimurium SL1344. Kind of experiment: normalized growth (OD600, IQM-normalized) in LPM (fraction of plate interquartile mean); higher = more bacterial growth (less inhibition). The settings on record: LPM pH 5.8; 10 µM; 16 h.
In turn, `Cc1cnc(C(=O)O)c[n+]1[O-]` registered a normalized growth of 0.993 ± 0.078.

Consider `CC(=O)N(c1onc(C)c1C)S(=O)(=O)c1ccc(N)cc1`, for which the normalized growth worked out at 1.08 ± 0.046.

The molecule `Cc1cc2nc3c(=O)[nH]c(=O)nc-3n(CC(O)C(O)C(O)COP(=O)(O)O)c2cc1C` (centres undefined) gave a normalized growth of 0.822 ± 0.056.

Turning to `O=C1C(CC[S+]([O-])c2ccccc2)C(=O)N(c2ccccc2)N1c1ccccc1` (centres undefined), the normalized growth came to 1.097 ± 0.0059.

`C=CCCCCCCCCC(=O)[O-].C=CCCCCCCCCC(=O)[O-].[Zn+2]` showed a normalized growth of 1.15 ± 0.041.

`O=c1[nH]c(=O)n([C@H]2C[C@H](O)[C@@H](CO)O2)cc1F` displayed a normalized growth of 0.0114 ± 0.00023.

Molecule `CC(=O)OC1CC2CCC1(C)C2(C)C` (centres undefined) came in with a normalized growth of 1.21 ± 0.048.

For `CC1(C)S[C@@H]2[C@H](NC(=O)[C@H](C(=O)O)c3ccsc3)C(=O)N2[C@H]1C(=O)O`, the normalized growth was 1.01 ± 0.022.

For the molecule `CC1/C=C/C=C/C=C/C=C/C=C/C=C/C=C/C(OC2O[C@H](C)[C@@H](O)[C@H](N)[C@@H]2O)CC(O)C(C(=O)O)C(O)CC(=O)CC(O)CC(O)CC(O)CC(=O)CCCC(=O)CC(=O)OC1C(C)CC(C)C(O)CC(=O)c1ccc(N)cc1` (some centres undefined), the normalized growth is 1.03 ± 0.045.

Regarding `Cc1cccc(C)c1NC(=O)c1ccccc1C(=O)O`, the normalized growth was 1.15 ± 0.12.

Take `CCCCC(O)c1ccccc1` (centres undefined): the normalized growth came out at 0.984 ± 0.032.

For `CCn1cc(C(=O)O)c(=O)c2cc(F)c(N3CCNC(C)C3)c(F)c21` (centres undefined), the normalized growth stood at 0.0416 ± 0.00075.

In the case of `CCCCCNC(=N)N/N=C/c1c[nH]c2ccc(OC)cc12`, the normalized growth turned out to be 1.09 ± 0.12.

As to `CC1CCc2c(N3CCC(O)CC3)c(F)cc3c(=O)c(C(=O)O)cn1c23` (centres undefined), the normalized growth worked out at 0.0179 ± 0.013.

`CC1=CC(=O)NS(=O)(=O)O1` registered a normalized growth of 0.928 ± 0.054.

`CC(=O)Oc1cccc(C(=O)O)c1OC(C)=O` returned a normalized growth of 0.912 ± 0.079.

In turn, `CC1COc2c(N3CCN(C)CC3)c(F)cc3c(=O)c(C(=O)O)cn1c23` (centres undefined) returned a normalized growth of 0.0109 ± 0.00084.

The molecule `CC(C)(O)c1ccccc1CC[C@@H](SCC1(CC(=O)O)CC1)c1cccc(/C=C/c2ccc3ccc(Cl)cc3n2)c1` returned a normalized growth of 1 ± 0.023.

Molecule `CN(C)[C@@H]1C(O)=C(C(N)=O)C(=O)[C@@]2(O)C(O)=C3C(=O)c4c(O)ccc(Cl)c4[C@@H](O)[C@H]3C[C@@H]12` showed a normalized growth of 0.00865 ± 0.00039.

For the molecule `CC(=O)OCC(=O)[C@@]1(O)CC[C@H]2[C@@H]3CCC4=CC(=O)C=C[C@]4(C)[C@@]3(Cl)[C@@H](Cl)C[C@@]21C`, the normalized growth amounted to 0.894 ± 0.024.

Regarding `CCC(C)(C)C(=O)O[C@H]1C[C@@H](C)C=C2C=C[C@H](C)[C@H](CC[C@@H]3C[C@@H](O)CC(=O)O3)[C@H]21`, the normalized growth amounted to 0.777 ± 0.071.

In the case of `C=CC1=C(C(=O)O)N2C(=O)[C@@H](NC(=O)/C(=N\O)c3csc(N)n3)[C@H]2SC1`, the normalized growth worked out at 0.0112 ± 0.00049.

The molecule `COc1c(N2CCNC(C)C2)c(F)cc2c(=O)c(C(=O)O)cn(C3CC3)c12` (centres undefined) showed a normalized growth of 0.0158 ± 0.0074.

In the case of `Cc1nc(-c2ccc(OCC(C)C)c(C#N)c2)sc1C(=O)O`, the normalized growth worked out at 1.02 ± 0.038.

`C[C@@H]1NC(=O)[C@@H](N)CNC(=O)[C@H](C2CCNC(=N)N2)NC(=O)/C(=C/NC(N)=O)NC(=O)[C@H](CNC(=O)CC(N)CCCN)NC1=O.N=C1NCC[C@H]([C@@H]2NC(=O)/C(=C/NC(N)=O)NC(=O)[C@H](CNC(=O)C[C@@H](N)CCCN)NC(=O)[C@H](CO)NC(=O)[C@@H](N)CNC2=O)N1` came in with a normalized growth of 0.985 ± 0.046.

`C[C@@H]1CN(c2c(F)c(F)c3c(=O)c(C(=O)O)cn(C4CC4)c3c2F)C[C@H](C)N1` returned a normalized growth of 0.0487 ± 0.0099.

The molecule `O=C(O)C(=O)O.[NH-][C@@H]1CCCC[C@H]1[NH-].[Pt+2]` registered a normalized growth of 0.742 ± 0.017.

As for `CCCc1nc(C(C)(C)O)c(C(=O)OCc2oc(=O)oc2C)n1Cc1ccc(-c2ccccc2-c2nnn[nH]2)cc1`, the normalized growth was 1.005 ± 0.0069.

Consider `CO/N=C(\C(=O)N[C@@H]1C(=O)N2C(C(=O)O)=C(C[N+]3(C)CCCC3)CS[C@H]12)c1csc(N)n1`, for which the normalized growth was determined as 0.0232 ± 0.0056.

In the case of `CC(C)(C)CC(C)(C)c1ccc(O)c(Cc2ccc(Cl)cc2Cl)c1`, the normalized growth came to 0.861 ± 0.066.

Consider `C[C@H]1COc2c(C3(N)CC3)c(F)cc3c(=O)c(C(=O)O)cn1c23`, for which the normalized growth turned out to be 0.008373 ± 7.5e-05.

For `C=C1c2c(Cl)ccc(O)c2C(=O)C2=C(O)[C@]3(O)C(=O)C(C(N)=O)=C(O)[C@@H](N(C)C)[C@@H]3[C@@H](O)[C@H]12.O=C(O)c1cc(S(=O)(=O)O)ccc1O`, the normalized growth was determined as 0.0199 ± 0.00036.

Turning to `NC1CCN(c2c(F)cc3c(=O)c(C(=O)O)cn(C4CC4)c3c2Cl)C1` (centres undefined), the normalized growth was 0.0132 ± 0.00024.

For the molecule `CN1CC(=O)N2[C@H](c3ccc4c(c3)OCO4)c3[nH]c4ccccc4c3C[C@@H]2C1=O`, the normalized growth stood at 1.19 ± 0.024.

Molecule `CC(=O)Nc1ccc(OC(C)=O)cc1` had a normalized growth of 1.05 ± 0.08.

With `CCCNC(C)(C)COC(=O)c1ccccc1`, the normalized growth is 0.983 ± 0.027.

In the case of `CC(=O)Nc1c(I)cc(I)c(C(=O)O)c1I`, the normalized growth was 0.949 ± 0.12.

In turn, `CC[C@H](C)[C@H](N)C1=N[C@H](C(=O)N[C@@H](CC(C)C)C(=O)N[C@H](CCC(=O)O)C(=O)N[C@H](C(=O)N[C@H]2CCCCNC(=O)[C@H](CC(N)=O)NC(=O)[C@@H](CC(=O)O)NC(=O)[C@H](Cc3cnc[nH]3)NC(=O)[C@@H](Cc3ccccc3)NC(=O)[C@H]([C@@H](C)CC)NC(=O)[C@@H](CCCN)NC2=O)[C@@H](C)CC)CS1` yielded a normalized growth of 1.06 ± 0.043.

`CC(C)c1nc(N(C)S(C)(=O)=O)nc(-c2ccc(F)cc2)c1/C=C/[C@@H](O)C[C@@H](O)CC(=O)O` registered a normalized growth of 1.03 ± 0.097.

`O=C1c2ccccc2C(=O)C1c1ccc(Br)cc1` showed a normalized growth of 0.935 ± 0.066.

In turn, `CCn1nc(C(=O)O)c(=O)c2cc3c(cc21)OCO3` registered a normalized growth of 0.00789 ± 0.00035.

Molecule `C/C(=C\C(=O)OCCCCCCCCC(=O)O)C[C@@H]1OC[C@H](C[C@@H]2O[C@H]2[C@@H](C)[C@H](C)O)[C@@H](O)[C@H]1O` came in with a normalized growth of 0.00952 ± 0.00017.

Take `COc1ccc(-c2cc(C(F)F)nn2-c2ccc(S(N)(=O)=O)cc2)cc1F`: the normalized growth turned out to be 1.01 ± 0.035.

`CC(=O)c1ccc2c(c1)N(CCCN1CCN(CCO)CC1)c1ccccc1S2` returned a normalized growth of 0.869 ± 0.053.
